# Records with an inconclusive call do not appear. Entries that show only a call come without a potency. Activity calls are given as the source filed them. Calls come from the whole dose curve; as a rule, active = well fitted curve in the direction sought with a large enough effect; inconclusive = small, poorly fitted or top-dose-only effect, or another doubt; inactive = no such curve, though single readings can be large; an effect the other way counts as inactive or inconclusive.
# Legend:
# [1] = qHTS for Inhibitors of the Aldehyde Dehydrogenase Family (ALDH1A2, ALDH1A3, ALDH2, ALDH3A1) (AID 2061307); conditions: ALDH inhibition qHTS; series mostly up to 50.3 µM; note: nearly all actives have a fitted effect of over 50% in size; for potency: test system not described further here; potency is the fitted concentration of half-maximal effect
# [2] = biological target: Aldehyde dehydrogenase, mitochondrial (Homo sapiens) (UniProt P05091); test: qHTS for Inhibitors of the Aldehyde Dehydrogenase Family (ALDH2) Primary screen (AID 2061308); conditions: ALDH2 enzyme inhibition qHTS, 1536-well; series mostly up to 56 µM; note: nearly all actives have a fitted effect of over 55% in size; note: potency is the fitted concentration of half-maximal effect
# [3] = biological target: Retinaldehyde dehydrogenase 3 (Homo sapiens) (UniProt P47895); test: qHTS for Inhibitors of the Aldehyde Dehydrogenase Family (ALDH1A3) Confirmatory screens (AID 2061311); conditions: ALDH inhibition qHTS; series mostly up to 46 µM; note: nearly all actives have a fitted effect of over 60% in size; note: potency is the fitted concentration of half-maximal effect
# [4] = biological target: Retinaldehyde dehydrogenase 3 (Homo sapiens) (UniProt P47895); test: qHTS for Inhibitors of the Aldehyde Dehydrogenase Family (ALDH1A3) Primary screen (AID 2061315); conditions: ALDH inhibition qHTS; series mostly up to 56 µM
# [5] = biological target: Retinal dehydrogenase 2 (Homo sapiens) (UniProt O94788); test: qHTS for Inhibitors of the Aldehyde Dehydrogenase Family (ALDH1A2) Confirmation screens (AID 2061314); conditions: ALDH1A2 enzyme inhibition qHTS confirmation; series mostly up to 45.9 µM; note: nearly all actives have a fitted effect of over 65% in size; note: potency is the fitted concentration of half-maximal effect
# [6] = biological target: Aldehyde dehydrogenase 1A1 (Homo sapiens) (UniProt P00352); test: qHTS for Inhibitors of the Aldehyde Dehydrogenase Family (ALDH1A1) Confirmatory screens (AID 2061316); conditions: ALDH inhibition qHTS; series mostly up to 47.3 µM; note: nearly all actives have a fitted effect of over 65% in size; note: potency is the fitted concentration of half-maximal effect
# [7] = BET inhibitor-based combinations targeting novel dependencies in MECOM-rearranged (r) AML: SET-2 cell line (AID 2202231); conditions: SET-2 AML cells viability, CellTiter-Glo luminescence, 48 h; viability: hits give low values, concentration not given here; note: potency is the fitted concentration of half-maximal effect; nearly all actives have a fitted effect of over 35% in size
# Method in brief: (§1)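 Viability of cells (500 per well) is scored by luminescent CellTiter-Glo at 48 hr post-dosing. Eleven-point titrations are normalized to DMSO and empty controls and reduced to AUC values.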
# [8] = BET inhibitor-based combinations targeting novel dependencies in MECOM-rearranged (r) AML: MV-4-11 cell line (AID 2202233); conditions: MV-4-11 AML viability, CellTiter-Glo luminescence, 48 h; series mostly up to 46 µM; note: potency is the fitted concentration of half-maximal effect; nearly all actives have a fitted effect of over 45% in size
# Method in brief: (§2)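 Using pin-tool transfer, drugs were added in 11 doses to cells (500/well), incubated 48 hr, and assessed with CellTiter-Glo. Z-AUC is a mean-centring transformation applied separately to each screened line.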
# [9] = BET inhibitor-based combinations targeting novel dependencies in MECOM-rearranged (r) AML: OCI-AML3 cell line (AID 2202232); conditions: CellTiter-Glo luminescence, 48 h; Potency: OCI-AML3 viability; series mostly up to 46 µM; note: potency is the fitted concentration of half-maximal effect; nearly all actives have a fitted effect of over 35% in size
# Method in brief: as §1
# [10] = BET inhibitor-based combinations targeting novel dependencies in MECOM-rearranged (r) AML: HNT-34 cell line (AID 2202234); conditions: HNT-34 AML viability, CellTiter-Glo luminescence, 48 h; series mostly up to 46 µM; note: potency is the fitted concentration of half-maximal effect; nearly all actives have a fitted effect of over 35% in size
# Method in brief: as §2
# [11] = BET inhibitor-based combinations targeting novel dependencies in MECOM-rearranged (r) AML: UCSD-AML1 cell line (AID 2202235); conditions: UCSD-AML1 AML cells viability, CellTiter-Glo, 48 h; series mostly up to 46 µM; note: potency is the fitted concentration of half-maximal effect; nearly all actives have a fitted effect of over 40% in size
# Method in brief: as §2
# [12] = BET inhibitor-based combinations targeting novel dependencies in MECOM-rearranged (r) AML: AML-191 cell line (AID 2202236; note: potency is the fitted concentration of half-maximal effect; nearly all actives have a fitted effect of over 35% in size); conditions: AML-191 viability, CellTiter-Glo luminescence, 48 h; series mostly up to 46 µM
# Method in brief: as §1
# [13] = BET inhibitor-based combinations targeting novel dependencies in MECOM-rearranged (r) AML: AML-194 cell line (AID 2202237; note: potency is the fitted concentration of half-maximal effect; nearly all actives have a fitted effect of over 40% in size); conditions: AML-194 (MECOM-r AML) viability, CellTiter-Glo, 48 h; series mostly up to 46 µM
# Method in brief: as §1
compound,measurement,setting,value
c1nc(NCC2CC2)c2cc(-c3ccc4c(c3)OCO4)ccc2n1,Potency,[1],inactive
same,Potency,[2],inactive
same,Potency,[3],inactive
same,Potency,[4],inactive
CC(C)(Nc1nc(-c2ccccc2C(F)(F)F)nc2ccccc12)c1ccc(-c2cccc(C(F)(F)F)c2)cc1,Potency,[1],inactive
same,Potency,[2],inactive
same,Potency,[3],inactive
same,Potency,[4],inactive
CN(C)c1ccc(C(=O)NCC(=O)OC(C(=O)Nc2cc(C(F)(F)F)ccc2Cl)c2ccccc2)cc1 (stereo not drawn),Potency,[1],inactive
same,Potency,[2],inactive
same,Potency,[3],11.3 µM (active)
same,Potency,[4],inactive
COc1ccc(C2=Nn3c(nnc3-c3ccccc3OC)SC2)cc1,Potency,[1],2.01 µM (active)
same,Potency,[2],inactive
same,Potency,[5],inactive
same,Potency,[4],inactive
N#Cc1c(-c2ccc(Br)cc2)no[n+]1[O-],Potency,[1],7.98 µM (active)
same,Potency,[2],7.94 µM (active)
same,Potency,[5],7.12 µM (active)
same,Potency,[4],inactive
CNC(=O)C1CCN(c2nc(-c3ccc(Br)cc3)cs2)CC1,Potency,[1],12.6 µM (active)
same,Potency,[2],inactive
same,Potency,[3],inactive
same,Potency,[4],inactive
COc1ccc(-c2nc3ccccc3c(=O)n2Cc2ccco2)cc1COc1ccc(NC(C)=O)cc1,Potency,[1],20.1 µM (active)
same,Potency,[2],inactive
same,Potency,[5],12.7 µM (active)
same,Potency,[4],inactive
CN1C(=O)Cc2cc([S+](=O)([O-])N3CCN([S+](=O)([O-])c4c(F)cccc4F)CC3)ccc21,Potency,[1],inactive
same,Potency,[2],inactive
same,Potency,[3],inactive
same,Potency,[4],inactive
O=C(Nc1nc(-c2ccccc2)cs1)c1ccncc1NS(=O)(=O)c1ccc(Cl)cc1,Potency,[1],25.2 µM (active)
same,Potency,[2],inactive
same,Potency,[5],10.1 µM (active)
same,Potency,[4],inactive
Cc1ccc2nc3sc(C(=O)N4CCCCC4)cc3cc2c1,Potency,[1],11.3 µM (active)
same,Potency,[2],inactive
same,Potency,[3],12.7 µM (active)
same,Potency,[4],inactive
C=C1[C@@H](OC(C)=O)CC[C@@]2(C)[C@@H](OC(C)=O)[C@H](OC(C)=O)C3=C(C)C[C@H](OC(=O)C(C)CC)[C@@H]([C@@H](OC(C)=O)[C@H]12)C3(C)C (stereo partly drawn),Potency,[1],inactive
same,Potency,[2],2.51 µM (active)
same,Potency,[3],inactive
same,Potency,[4],inactive
same,Potency,[6],inactive
COc1cc2ncnc(N(C)Cc3csc(C)n3)c2cc1-c1ccc2c(c1)OCO2,Potency,[1],inactive
same,Potency,[2],inactive
same,Potency,[5],inactive
same,Potency,[4],inactive
Cc1ccc(-c2cnn(CC(=O)NCCc3ccccc3)c(=O)c2)cc1,Potency,[1],12.7 µM (active)
same,Potency,[2],inactive
same,Potency,[3],14.1 µM (active)
same,Potency,[4],inactive
Nc1nccc(-c2c(-c3ccc(F)cc3)ncn2C2CCCCC2)n1,Potency,[1],inactive
same,Potency,[2],inactive
same,Potency,[3],inactive
same,Potency,[4],inactive
same,Potency,[7],20.9 µM (active)
same,Potency,[8],16.6 µM (active)
NC(=O)C1CCN(c2nccc(-c3ccc4c(c3)OCCCO4)n2)CC1,Potency,[1],inactive
same,Potency,[2],inactive
same,Potency,[3],12.7 µM (active)
same,Potency,[4],inactive
same,Potency,[6],11.3 µM (active)
N#Cc1cccnc1SC1=NS(=O)(=O)c2ccccc21,Potency,[1],0.891 µM (active)
same,Potency,[2],3.16 µM (active)
same,Potency,[3],1.27 µM (active)
same,Potency,[6],0.0712 µM (active)
NC(=O)C1CCN(c2nc(-c3cc4ccccc4o3)cs2)CC1,Potency,[1],2.83 µM (active)
same,Potency,[2],inactive
same,Potency,[3],inactive
same,Potency,[4],inactive
same,Potency,[6],6.34 µM (active)
N#Cc1c(-c2cccc(Cl)c2)no[n+]1[O-],Potency,[1],12.7 µM (active)
same,Potency,[2],8.91 µM (active)
same,Potency,[5],5.04 µM (active)
same,Potency,[4],inactive
O=C([C@@H]1CCCN(c2ccc3[nH]c(C4(n5cc(Cl)cn5)CC4)nc3n2)C1)N1CCCC1,Potency,[1],inactive
same,Potency,[2],inactive
same,Potency,[3],inactive
same,Potency,[4],inactive
same,Potency,[6],inactive
Cc1ccc(S(=O)(=O)Nc2cc(C(F)(F)F)ccc2C(=O)Nc2nc(-c3ccccc3)cs2)cc1,Potency,[1],0.355 µM (active)
same,Potency,[2],inactive
same,Potency,[3],inactive
same,Potency,[4],inactive
same,Potency,[9],7.42 µM (active)
same,Potency,[8],8.33 µM (active)
same,Potency,[10],7.42 µM (active)
same,Potency,[11],8.33 µM (active)
same,Potency,[12],5.9 µM (active)
same,Potency,[13],9.34 µM (active)
N#Cc1nc(Nc2ccc3ccccc3c2)nc(NC2CCCC2)n1,Potency,[1],inactive
same,Potency,[2],inactive
same,Potency,[5],22.5 µM (active)
same,Potency,[4],inactive
Nc1ccc(Nc2cc(O)c3ncccc3c2)cc1,Potency,[1],inactive
same,Potency,[2],inactive
same,Potency,[3],0.712 µM (active)
same,Potency,[6],14.2 µM (active)
N#Cc1cnc(NS(=O)(=O)c2ccc(NC(=O)Cc3ccc(Cl)c(Cl)c3)cc2)s1,Potency,[1],25.2 µM (active)
same,Potency,[2],inactive
same,Potency,[3],inactive
same,Potency,[4],inactive
same,Potency,[6],inactive
COc1ccc(C2=Nn3c(nnc3-c3cccc(OC)c3OC)SC2)c(OC)c1,Potency,[1],2 µM (active)
same,Potency,[2],inactive
same,Potency,[5],inactive
same,Potency,[4],inactive
same,Potency,[6],inactive
CCOc1ccc(CCNC(=O)c2cc3c(s2)CCC3)cc1OCC,Potency,[1],inactive
same,Potency,[2],inactive
same,Potency,[5],14.2 µM (active)
same,Potency,[4],inactive
Cc1cc(C)nc(NC(=S)N2CC3CN(c4ncc(C(F)(F)F)cc4Cl)CC3C2)c1 (stereo not drawn),Potency,[1],inactive
same,Potency,[2],2.51 µM (active)
same,Potency,[5],inactive
same,Potency,[6],12.7 µM (active)
Cc1cc(-c2nnc3n2CCCC3)c(C)n1-c1ccccc1,Potency,[1],inactive
same,Potency,[2],inactive
same,Potency,[5],inactive
same,Potency,[4],inactive
same,Potency,[6],11.3 µM (active)

# Source: PubChem BioAssay (NCATS)
